Assay results as given in ChEMBL document CHEMBL3988442, “University of Dundee, Small-Polar-MMV Screening Library” (2021).
About 65 (0.1%) of roughly 65,000 compounds showed an effect of 50% or more. The entries come from a sample that favours strong results as a whole.

target: Tryptophan--tRNA ligase (Mycobacterium tuberculosis (strain ATCC 25618 / H37Rv)) (UniProt P9WFT3); assay: Biochemical assay for Mt-TrpRS; type: functional; design: scale not given: direction of the effect not stated beside the values; details: 10 µM
Sequence (P9WFT3 whole entry): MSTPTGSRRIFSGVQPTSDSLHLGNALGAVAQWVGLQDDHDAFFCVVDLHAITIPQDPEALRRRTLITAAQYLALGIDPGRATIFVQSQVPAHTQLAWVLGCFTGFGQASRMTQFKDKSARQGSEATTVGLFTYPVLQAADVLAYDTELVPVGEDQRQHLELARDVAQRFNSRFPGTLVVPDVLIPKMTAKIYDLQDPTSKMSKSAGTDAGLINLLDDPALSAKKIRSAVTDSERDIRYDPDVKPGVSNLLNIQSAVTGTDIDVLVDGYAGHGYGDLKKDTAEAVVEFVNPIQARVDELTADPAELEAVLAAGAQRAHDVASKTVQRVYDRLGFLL

Row | Compound | Percent Effect
1 | COc1ccc(CN2C[C@H]3CN(c4cncnc4)C(=O)[C@H]3C2)cc1 | 0.241%
2 | Cc1csc(C(=O)NCCN2CCC(c3cccs3)CC2)c1 | 0.44%
3 | O=C1CO[C@H]2CN(Cc3ccc4c(c3)OCO4)C[C@H]2N1 | -0.835%
4 | Cc1ncsc1CN1C[C@@H]2COC[C@]2(C(=O)NCC2CC2)C1 | 0.881%
5 | CNC(=O)[C@@H]1COC[C@H]2CN(C(=O)c3cccc(OC)c3)C[C@H]21 | 1.06%
6 | COCCN1C(=O)CO[C@H]2CN(S(=O)(=O)c3ccccc3)C[C@H]21 | -1.73%
7 | CN(Cc1cnn(C)c1)C(=O)CN1CCCC(Cn2cncn2)C1 (centres undefined) | 85.4%
8 | CC(NC(=O)C1CCCCC1)c1cc(O)nc(-c2cccnc2)n1 (centres undefined) | 0.0653%
9 | CNC(=O)c1nc(CN2CCOC(CCCC(C)C)C2)no1 (centres undefined) | 0.819%
10 | CC(C)OCCCNC(=O)CS(=O)(=O)Cc1ccc(C(C)C)cc1 | 2.32%
11 | CC(C)c1cc(C(=O)N2CCN(CC3CC3)[C@@H]3CS(=O)(=O)C[C@@H]32)no1 | -4.85%
12 | Cc1cnn(CC2CCCN2Cc2nnc(C(C)C)o2)c1 (centres undefined) | 60.5%
13 | Cc1nnc(NC(=O)NC(C)Cn2cccn2)s1 (centres undefined) | -5.8%
14 | CCn1ncc(CN2CCC(c3ncc(Cl)cc3S(C)(=O)=O)CC2)c1C | -1.24%
15 | Cc1nn(C)c2c(=O)n(CC(=O)NCCC3=CCCCC3)ccc12 | 2.33%
16 | CCNC(=O)N1C[C@@H]2OCC(=O)N(CC3CC3)[C@@H]2C1 | -1.91%
17 | N#Cc1cn[nH]c1NCc1cc(Cl)cc(Cl)c1O | 8.64%
18 | CC(C)OCCCNC(=O)CS(=O)(=O)Cc1ccc(Cl)cc1 | 75.4%
19 | CCc1noc(CN2CCN(c3nccs3)CC2)n1 | 71.8%
20 | Cc1cc(CN2CCN(C(=O)NCc3cccs3)CC2)no1 | -4.93%
21 | CC(C)c1nn(C)c(N2CCOCC2)c1CNCC(=O)N(C)C | 4.97%
22 | Cc1ncsc1C(=O)NC1CCN(CCC#N)CC1 | 57.5%
23 | CC(C)(C)c1nc(CN(Cc2cccs2)C2CCS(=O)(=O)C2)no1 (centres undefined) | -0.877%
24 | CCS(=O)(=O)N1C[C@@H](OCc2ccccn2)[C@@H]2OCCC[C@@H]21 | 4.01%
25 | Cc1ccn(-c2ccc(N3CCCN(Cc4ccccc4)CC3)nn2)n1 | 119%

Row | Compound | Percent Effect
26 | c1ccc(Cn2cccn2)c(CNCC2CNc3ccnn3C2)c1 (centres undefined) | 6.16%
27 | COc1ccccc1C1(C(=O)NCCN2CCOCC2)CCOCC1 | -0.235%
28 | c1cnnc(N2CCCC(NCc3nc(-c4ccco4)no3)C2)c1 (centres undefined) | 90.8%
29 | CCn1c(C(=O)N2CCN(CC(C)O)CC2)cc2ccccc21 (centres undefined) | 0.24%
30 | CN(Cc1ccco1)[C@@H]1CN(Cc2ccc(F)cc2)[C@@H]2CCCO[C@H]12 | -5.38%
31 | Cc1ccc(-c2nc(CN3CCCC3Cn3cncn3)co2)cc1 (centres undefined) | -4.8%
32 | CC(C)CN(C)c1ccc(C(=O)N2CCCC2c2cnn(C)c2)cn1 (centres undefined) | 2.24%
33 | Cc1ncsc1C(=O)N(Cc1cccs1)C1CC1 | -1.87%
34 | N#Cc1ccc(S(=O)(=O)NC(=O)C2CC(c3ccccc3)=NO2)cc1 (centres undefined) | 0.0809%
35 | CC(c1nc(C2CC2)no1)N1CCN(c2ccc(C#N)cn2)CC1 (centres undefined) | 0.106%
36 | O=C1N(CCO)CCCC12CCN(Cc1noc(C3CCCC3)n1)C2 (centres undefined) | 7.84%
37 | CCCN(CC)c1ccc(C(=O)N2CCCC2c2cnn(C)c2)cn1 (centres undefined) | -3.89%
38 | Cn1ccnc1CN1C(=O)CO[C@H]2CN(Cc3ccc(F)c(F)c3)C[C@H]21 | 2.2%
39 | COCCc1noc(CN(C)C2CCCN(c3ccc(C)nn3)C2)n1 (centres undefined) | 0.711%
40 | CCn1nnnc1-c1cccc(NCc2nc(C)ccc2O)c1 | -6.59%
41 | NCCN1C(=O)CC[C@H]2CN(Cc3ccc4occc4c3)CC[C@H]21 | 1.29%
42 | Cn1cnnc1C1CCN(C(=O)c2cc3c(s2)CCC3)CC1 | -1.59%
43 | CS(=O)(=O)NC[C@]12COC[C@H]1CN(C(=O)c1ccccc1)C2 | -5.18%
44 | c1cnc(N2CCO[C@H]3CN(Cc4ccsc4)C[C@H]32)nc1 | -4.69%
45 | CNC(=O)N1CC[C@@H]2CN(CCc3cccc(OC)c3)S(=O)(=O)[C@@H]2CC1 | -3.31%
46 | CC[S+](CC)[c-]1c(=O)[nH]c(=O)n(Cc2ccc(F)cc2)c1=O | -5.58%
47 | Cc1cnn(CC2CCCN2Cc2nc(N)c3ccccc3n2)c1 (centres undefined) | 57.9%
48 | Cn1ccnc1C(=O)N1C[C@@H]2CCN(c3cnccn3)C[C@@H]2C1 | 2.7%
49 | Cc1ccc(N2C[C@H](C(=O)N3CCOCC3)[C@@H]3CCO[C@@H]3C2)nn1 | -1.89%
50 | COc1c(CNC2CCCN(c3ncccn3)C2)c(C(C)C)nn1C (centres undefined) | 67.7%

Row | Compound | Percent Effect
51 | COCC1CC2(CCN(C(=O)c3ccc(OC)c(Cl)c3)CC2)CO1 (centres undefined) | -1.65%
52 | CCS(=O)(=O)N1CCC[C@]2(C(=O)N(C)C)CN(c3ccccn3)C[C@@H]2C1 | -1.99%
53 | c1ccc(Cn2cc(CNCC3CNc4ccnn4C3)cn2)cc1 (centres undefined) | 62.4%
54 | c1cncc(OCc2noc3c2CN(Cc2ccsc2)CC3)c1 | -0.692%
55 | COCCN1CCC(NCc2cccc(F)c2)C1 (centres undefined) | -5.04%
56 | COc1cc(Cl)ccc1C(=O)NCc1nncn1C | -10.5%
57 | Cc1ccc(O)c(CNc2cccc(OCCF)c2)n1 | -4.08%
58 | Cc1c(Cl)c(C(=O)NC(C)CN2CCOCC2)nn1C (centres undefined) | -1.4%
59 | C[C@H]1C[C@H]2CN(C(=O)CC3CC3)CC[C@H]2O1 | 2.03%
60 | O=C(NCC1=CCCCC1)C(c1cccnc1)N1CCCC1 (centres undefined) | 51%
61 | CN(C)C(=O)CN1C[C@@H]2CC[C@H](C1)N(Cc1c(F)cccc1Cl)C2 | 2.26%
62 | CC(c1ccc2c(c1)OCO2)N1Cc2nc(N(C)C)ncc2C1=O (centres undefined) | 4.59%
63 | CN1C(=O)CC(C(=O)O)C12CCN(Cc1ccc(Cl)c(Cl)c1)CC2 (centres undefined) | -7.74%
64 | Cn1cc(CN2CCO[C@H]3CN(Cc4ccco4)C[C@H]32)cn1 | -5.69%
65 | COc1ccc(CN2C[C@@H]3OCCN(CC4CCCO4)[C@@H]3C2)cc1 (some centres undefined) | 4.27%
66 | N#Cc1cn[nH]c1NCc1cc(Br)ccc1O | 288%
67 | CN(CC(=O)Nc1cccnc1)C1CCCN(c2cccnn2)C1 (centres undefined) | 57.9%
68 | O=C(NCc1ccco1)[C@@H]1CCO[C@@H]2CCN(c3ncccn3)C[C@@H]21 | 3.59%
69 | c1ccc(CCN2CCOC(CNc3cccnn3)C2)nc1 (centres undefined) | -2.61%
70 | c1ccc(O[C@@H]2CC[C@H]3[C@H]2OCCN3Cc2ccsc2)nc1 | 8.46%
71 | CN1C(=O)CC(C(=O)O)C12CCN(Cc1ccc(F)c(Cl)c1)CC2 (centres undefined) | -3.47%
72 | CC(C)c1nc(CN2CCCC(Cn3cncn3)C2)cs1 (centres undefined) | 61.3%
73 | CN(C)C(=O)N[C@H]1CN(Cc2ccc3c(c2)OCO3)[C@@H]2CCCO[C@H]12 | -1.66%
74 | N#Cc1cn[nH]c1NCc1cc(I)cc(I)c1O | 3.89%
